From PubChem BioAssay (Tox21)
Values joined by “and” are separate entries in the source; they are usually repeats but may differ in a detail not shown here. Equal values may be shown once. Records with an inconclusive call do not appear. Where a structure was tested more than once in an assay, its records may differ in their call. Active and inactive are the calls of the source. Unless noted, calls come from the whole dose curve.

Assays:
[1] = Nuclear factor erythroid 2-related factor 2/antioxidant responsive element (Nrf2/ARE) small molecule agonists: qHTS cell viability counter screen in human keratinocytes (AID 1919968; active = well fitted curve in the direction sought with a large enough effect in the repeat runs; an effect the other way counts as inactive or inconclusive; note: nearly all actives have a fitted effect of over 55% in size; note: potency is the fitted concentration of half-maximal effect)
Method in brief: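 HaCaT ARE reporter line, 1,500 cells/well; 5 h settle, 37 C/5% CO2; cpd in DMSO pinned; 23 h exposure; CellTiter-Fluor, 1 h; fluorescence.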

[2] = Nuclear factor erythroid 2-related factor 2/antioxidant responsive element (Nrf2/ARE) small molecule agonists: luciferase reporter gene qHTS assay in human keratinocytes (AID 1919969); note: nearly all actives have a fitted effect of over 35% in size; note: potency is the fitted concentration of half-maximal effect
[3] = biological target: Gonadotropin-releasing hormone receptor (Homo sapiens) (UniProt P30968); assay: Human gonadotropin-releasing hormone receptor (GnRHR) small molecule agonists, calcium flux assay in GnRHR-HEK293 cells (AID 1920063); note: nearly all actives have a fitted effect of over 35% in size
Method in brief: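 GnRHR-HEK293, 1500 cells/well, 18 h 37 C/5% CO2; Ca dye 1 h 37 C; cpd pinned (DMSO), agonist mode; kinetic FL 480/540, 3 min, 1 s reads; 15 conc, n=3.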

[4] = biological target: KiSS-1 receptor (Homo sapiens) (UniProt Q969F8); assay: Human kisspeptin (KISS1R) small molecule agonists, calcium flux assay in KISS1R-HEK293 cells (AID 1920064; active = well fitted curve in the direction sought with a large enough effect in the repeat runs; an effect the other way counts as inactive or inconclusive)
Method in brief: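 Stable human KISS1R HEK293 line; 18 h plating, 37 C/5% CO2; calcium dye 1 h 37 C; compound pin transfer; kinetic fluorescence Ex/Em 480/540, 3 min.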

[5] = G protein-coupled receptor (GPCR) small molecule agonists, calcium flux assay: HEK293 wild type cell line counter screen (AID 1920065)
Method in brief: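 Kinetic fluorescence at Ex/Em 480/540, recorded every second over 3 min, served as the read-out after compound addition. Each compound was tested at 15 concentrations in triplicate on cells pre-loaded with calcium dye for 1 h.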

[6] = p53 small molecule agonists, cell-based qHTS assay with rat liver microsomes (AID 1963578)
Method in brief: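 Fluorescence from a beta-lactamase reporter under a p53 response element was measured after cells had been incubated 16 h at 37 C with test compound and rat liver microsomes plus NADPH (0.5 mg/mL final each).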

[7] = p53 small molecule agonists, cell-based qHTS assay with rat liver microsomes: qHTS cell viability counter screen (AID 1963580); note: nearly all actives have a fitted effect of over 45% in size; note: potency is the fitted concentration of half-maximal effect
Method in brief: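 In HCT-116 cells carrying a p53 response element-bla reporter, compounds were metabolically activated in situ by rat liver microsomes with NADPH over 16 h. Cell ATP content then served as the cytotoxicity measure.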

[8] = p53 small molecule agonists, cell-based qHTS assay: qHTS cell viability counter screen (AID 1963581); note: nearly all actives have a fitted effect of over 45% in size; note: potency is the fitted concentration of half-maximal effect
Method in brief: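 HCT-116 p53RE-bla cells, 4,000/well, plated 5 h before compound pin transfer; 16 h at 37 C; bla substrate 2 h RT; then CellTiter-Glo, 30 min RT, luminescence.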

[9] = p53 small molecule agonists, cell-based qHTS assay (AID 1963582; active = well fitted activation curve with a large enough effect in the signal ratio in the repeat runs, not every such curve was filed as active; the % refers to the signal ratio)
Method in brief: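 Reporter line: p53RE-bla. Pre-incubation 5 h, 37 C, 5% CO2; compound (DMSO, pin tool) 16 h, 37 C; B/G FRET substrate 2 h RT; fluorescence intensity read.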

[10] = biological target: Muscarinic acetylcholine receptor M1 (Homo sapiens) (UniProt P11229); assay: Cholinergic receptor muscarinic 1 (CHRM1) small molecule antagonists, cell-based qHTS assay (AID 1963588); note: nearly all actives have a fitted effect of over 40% in size
Method in brief: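 CHRM1-CHO calcium-flux assay, antagonist mode. Cells were seeded 18 h, dye-loaded 1 h at 37 C and given compound for 5 min at RT, then acetylcholine was added at 50nM. FDSS fluorescence was read 3 min; 15 concentrations, three runs.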

[11] = biological target: Muscarinic acetylcholine receptor M1 (Homo sapiens) (UniProt P11229); assay: Cholinergic receptor muscarinic 1 (CHRM1) small molecule agonists, cell-based qHTS assay (AID 1963589); note: nearly all actives have a fitted effect of over 35% in size
Method in brief: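 Human M1 in stable CHO line; 18 h plating, 1 h dye load 37 C; cpd added (agonist mode); Ca2+ fluorescence kinetic read, 1 s intervals; 15 conc, 3 runs.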

[12] = cAMP Responsive Elements (CRE) small molecule agonists, cell-based qHTS assay (AID 1963590); note: potency is the fitted concentration of half-maximal effect
Method in brief: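 HEK 293T CRE-bla, 2,000 cells/well, 18 h preincubation 37 C/5% CO2; cpds (DMSO) pinned, 3 h; LiveBLAzer B/G FRET substrate, 2 h RT.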

[13] = cAMP Responsive Elements (CRE) small molecule antagonists, cell-based qHTS assay (AID 1963591; active = well fitted inhibition curve with a large enough effect in the signal ratio in the repeat runs, not every such curve was filed as active; the % refers to the signal ratio)
Method in brief: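 Beta-lactamase reporter read by FRET substrate (LiveBLAzer B/G) after 2 h at room temperature. CRE-bla HEK293T cells had received compound plus 0.25 uM (final) NKH477 for 3 h at 37 °C.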

[14] = biological target: Beta-2 adrenergic receptor (Homo sapiens) (UniProt P07550); assay: Adrenergic beta2 receptor (ADRB2) small molecule antagonists, cell-based qHTS assay (AID 1963592); note: series mostly up to about 92 µM; nearly all actives have a fitted effect of over 50% in size
Method in brief: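 Cells (CHO, stable ADRB2 overexpression) incubated 18-20hr at 37C; compounds added from DMSO; agonist mix (1nM isoproterenol, 100uM IBMX, 25uM Ro-20-1724) added; 0.5hr RT; d2-cAMP and anti-cAMP-cryptate added; 1hr RT; 665/615 nm read.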

[15] = biological target: Beta-2 adrenergic receptor (Homo sapiens) (UniProt P07550); assay: Adrenergic beta2 receptor (ADRB2) small molecule agonists, cell-based qHTS assay (AID 1963593);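 note: CHO cells stably overexpressing human ADRB2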
Method in brief: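 CHO cells stably over-expressing ADRB2 were plated overnight at 37C, then dosed with compounds plus a stimulation mix containing 100uM IBMX and 25uM Ro-20-1724 for 0.5hr at room temperature. cAMP was measured by HTRF competition, 1hr.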

[16] = biological target: D(2) dopamine receptor (Homo sapiens) (UniProt P14416); assay: Dopamine D2 receptor (DRD2) small molecule agonists, cell-based qHTS assay (AID 1963594); note: nearly all actives have a fitted effect of over 35% in size
Method in brief: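 HEK293 cells stably expressing DRD2 were cultured 24 h at 37 C, then given Ro20-1724 (0.1 mM final) and compounds for 10 min at room temperature. NKH477 (200nM) was then added for 30 min. cAMP was read by HTRF.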

[17] = biological target: D(2) dopamine receptor (Homo sapiens) (UniProt P14416); assay: Dopamine D2 receptor (DRD2) small molecule antagonists, cell-based qHTS assay (AID 1963595; active = well fitted inhibition curve with a large enough effect in the signal ratio in the repeat runs, with a control signal flat; the % refers to the signal ratio; note: potency is the fitted concentration of half-maximal effect)
Method in brief: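 HTRF cAMP read-out at 665 and 620 nm emission (340 nm excitation). Antagonist mode: compounds were tested against 12 nM quinpirole in DRD2-HEK293 cells, with 200 nM NKH477 raising cAMP and 0.1 mM Ro20-1724 blocking its breakdown.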

[18] = p53 small molecule agonists, cell-based qHTS assay with human liver microsomes: qHTS cell viability counter screen (AID 1963579); note: nearly all actives have a fitted effect of over 45% in size; note: potency is the fitted concentration of half-maximal effect
Method in brief: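 Seed p53RE-bla cells at 4,000 per well; incubate 5 h at 37 C; add compound, human liver microsomes and NADPH; incubate 16 h at 37 C; add CellTiter-Glo; after 30 min at room temperature, read luminescence.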

[19] = biological target: 5-hydroxytryptamine receptor 2A (Homo sapiens) (UniProt P28223); assay: 5-hydroxytryptamine receptor 2A (HTR2A) small molecule antagonists, cell-based qHTS assay (AID 1963586); note: nearly all actives have a fitted effect of over 45% in size; note: potency is the fitted concentration of half-maximal effect
Method in brief: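 Antagonist-mode intracellular calcium assay: DOI (4 nM) added after 5 min compound pre-incubation at room temperature to dye-loaded HTR2A-CHO cells. Fluorescence followed for 3 min, sampled every second.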

[20] = biological target: 5-hydroxytryptamine receptor 2A (Homo sapiens) (UniProt P28223); assay: 5-hydroxytryptamine receptor 2A (HTR2A) small molecule agonists, cell-based qHTS assay (AID 1963587); note: nearly all actives have a fitted effect of over 30% in size
Method in brief: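 HTR2A-CHO cells, plated 18 h at 37 C/5% CO2, dye-loaded 1 h at 37 C; compounds in DMSO added by pin tool (agonist mode). Intracellular calcium flux read as kinetic fluorescence on FDSS over 2 min at 1 s intervals.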

Measured: Potency

Chain of Gonadotropin-releasing hormone receptor (Homo sapiens) (P30968 whole entry, looked up): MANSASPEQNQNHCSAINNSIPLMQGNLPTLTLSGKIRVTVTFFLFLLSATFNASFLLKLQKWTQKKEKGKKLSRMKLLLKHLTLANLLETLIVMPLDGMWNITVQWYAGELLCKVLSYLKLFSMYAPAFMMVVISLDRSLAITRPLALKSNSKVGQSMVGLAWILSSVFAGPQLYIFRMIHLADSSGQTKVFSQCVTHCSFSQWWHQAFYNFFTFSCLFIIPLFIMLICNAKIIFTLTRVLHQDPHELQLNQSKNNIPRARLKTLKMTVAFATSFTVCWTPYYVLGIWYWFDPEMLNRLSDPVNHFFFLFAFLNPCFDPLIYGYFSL
Chain of D(2) dopamine receptor (Homo sapiens) (P14416 whole entry, looked up): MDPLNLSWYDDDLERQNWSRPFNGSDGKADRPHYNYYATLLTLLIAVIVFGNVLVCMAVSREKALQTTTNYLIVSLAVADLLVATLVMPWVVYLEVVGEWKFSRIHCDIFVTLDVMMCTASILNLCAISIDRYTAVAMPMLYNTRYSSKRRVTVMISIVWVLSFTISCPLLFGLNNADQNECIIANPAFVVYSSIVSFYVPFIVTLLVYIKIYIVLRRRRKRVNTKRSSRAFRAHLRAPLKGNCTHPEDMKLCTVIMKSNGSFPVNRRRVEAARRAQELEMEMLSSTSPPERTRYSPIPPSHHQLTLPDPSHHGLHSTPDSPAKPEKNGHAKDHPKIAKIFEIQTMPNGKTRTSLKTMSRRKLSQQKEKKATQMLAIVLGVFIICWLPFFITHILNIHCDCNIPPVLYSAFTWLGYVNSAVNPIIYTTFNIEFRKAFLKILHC
Chain of 5-hydroxytryptamine receptor 2A (Homo sapiens) (P28223 whole entry, looked up): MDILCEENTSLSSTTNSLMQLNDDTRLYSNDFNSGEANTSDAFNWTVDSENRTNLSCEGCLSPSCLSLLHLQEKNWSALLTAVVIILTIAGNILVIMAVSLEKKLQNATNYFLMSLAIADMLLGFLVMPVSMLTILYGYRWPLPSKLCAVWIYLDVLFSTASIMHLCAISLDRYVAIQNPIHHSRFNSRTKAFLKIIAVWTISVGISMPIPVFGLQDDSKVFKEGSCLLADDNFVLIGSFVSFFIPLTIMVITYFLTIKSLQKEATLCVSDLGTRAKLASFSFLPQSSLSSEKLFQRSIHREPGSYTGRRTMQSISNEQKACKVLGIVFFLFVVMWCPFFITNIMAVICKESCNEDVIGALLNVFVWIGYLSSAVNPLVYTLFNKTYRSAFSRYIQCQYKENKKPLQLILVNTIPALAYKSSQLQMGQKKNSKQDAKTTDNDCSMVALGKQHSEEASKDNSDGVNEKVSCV
Chain of Muscarinic acetylcholine receptor M1 (Homo sapiens) (P11229 whole entry, looked up): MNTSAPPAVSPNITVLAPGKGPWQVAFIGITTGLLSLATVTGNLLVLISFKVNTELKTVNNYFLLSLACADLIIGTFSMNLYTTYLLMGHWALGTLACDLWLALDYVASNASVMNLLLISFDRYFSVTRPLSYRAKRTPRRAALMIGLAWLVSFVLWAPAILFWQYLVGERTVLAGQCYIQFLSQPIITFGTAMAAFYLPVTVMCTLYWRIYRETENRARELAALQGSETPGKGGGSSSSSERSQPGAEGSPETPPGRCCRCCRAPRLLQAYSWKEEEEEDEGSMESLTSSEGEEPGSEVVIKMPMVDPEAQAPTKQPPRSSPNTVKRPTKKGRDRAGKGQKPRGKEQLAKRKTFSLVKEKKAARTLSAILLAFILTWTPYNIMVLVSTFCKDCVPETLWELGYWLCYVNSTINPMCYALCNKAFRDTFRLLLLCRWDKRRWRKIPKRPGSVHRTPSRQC
Chain of KiSS-1 receptor (Homo sapiens) (Q969F8 whole entry, looked up): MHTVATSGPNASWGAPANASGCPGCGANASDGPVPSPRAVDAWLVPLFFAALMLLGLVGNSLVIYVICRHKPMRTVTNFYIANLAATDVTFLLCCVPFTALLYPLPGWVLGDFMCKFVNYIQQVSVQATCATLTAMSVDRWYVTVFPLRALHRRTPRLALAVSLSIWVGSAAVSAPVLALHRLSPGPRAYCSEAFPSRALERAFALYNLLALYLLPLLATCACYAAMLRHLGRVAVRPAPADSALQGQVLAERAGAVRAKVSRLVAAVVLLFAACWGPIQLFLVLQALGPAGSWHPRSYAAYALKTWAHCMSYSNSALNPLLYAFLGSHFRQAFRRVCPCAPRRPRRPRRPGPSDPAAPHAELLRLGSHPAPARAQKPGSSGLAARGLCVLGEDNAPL
Chain of Beta-2 adrenergic receptor (Homo sapiens) (P07550 whole entry, looked up): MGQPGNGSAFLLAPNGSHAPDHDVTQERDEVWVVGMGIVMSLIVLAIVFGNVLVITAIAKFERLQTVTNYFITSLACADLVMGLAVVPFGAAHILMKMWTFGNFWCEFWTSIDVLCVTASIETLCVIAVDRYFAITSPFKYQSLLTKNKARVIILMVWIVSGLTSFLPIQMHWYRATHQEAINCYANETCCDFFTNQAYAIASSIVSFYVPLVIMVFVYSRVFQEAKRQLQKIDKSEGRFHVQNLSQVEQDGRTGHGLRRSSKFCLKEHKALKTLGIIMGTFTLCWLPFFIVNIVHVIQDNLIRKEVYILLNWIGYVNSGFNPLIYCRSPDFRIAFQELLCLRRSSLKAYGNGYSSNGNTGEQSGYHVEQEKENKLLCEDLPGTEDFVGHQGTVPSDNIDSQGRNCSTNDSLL

Nc1ccc(S(=O)(=O)Nc2cnc3ccccc3n2)cc1
not listed: [18] | [19] | [20]
inactive: all other assays above

Nc1cc(Cl)c(-c2cc(Cl)c(N)cc2Cl)cc1Cl
3.06 µM (active) and inactive: [2]
active: [1] 27.3 µM and 48.6 µM | [18] 51.3 µM | [8] 32.4 µM | [19] 5.29 µM
not listed: [7] | [9] | [12] | [13] | [14] | [15]
inactive: all other assays above

COc1cc([C@@H]2c3cc4c(cc3[C@H](O)[C@H]3COC(=O)[C@H]23)OCO4)cc(OC)c1OC
active: [2] 54.4 nM and 53.1 nM
not listed: [8] | [10] | [11] | [12] | [13] | [18] | [19] | [20]
inactive: all other assays above

O=S(=O)(O)c1ccc2nc(-c3ccccc3)[nH]c2c1
active: [7] 15.5 µM
not listed: [8] | [15] | [18] | [19]
inactive: all other assays above

CC(=O)OCCC(C)C
not listed: [18] | [19]
inactive: all other assays above

NS(=O)(=O)c1cc2c(cc1Cl)NCNS2(=O)=O
not listed: [10] | [11] | [18] | [19] | [20]
inactive: all other assays above

CCCCCCCCCCCCc1ccccc1
61.2 µM (active) and inactive: [2]
not listed: [18]
inactive: all other assays above

C#C[C@]1(O)CC[C@H]2[C@@H]3CCC4=Cc5oncc5C[C@]4(C)[C@H]3CC[C@@]21C
inactive: [2] | [3] | [4] | [5] | [6] | [7] | [8] | [16] | [17]
active: [1] 61.1 µM and 23.7 µM | [12] 29.8 µM

CCOc1ccc(NC(C)=O)cc1
not listed: [10] | [11] | [18] | [19] | [20]
inactive: all other assays above

C=C(C)C(=O)OCC(C)C
not listed: [15]
inactive: all other assays above

O=c1[nH]nnc2ccccc12
not listed: [15]
inactive: all other assays above

COc1cc(NC(=O)CC(C)=O)c(OC)cc1Cl
not listed: [6] | [12] | [13] | [14] | [15]
inactive: all other assays above

O=C(O)C1=NN(c2ccc(S(=O)(=O)O)cc2)C(=O)C1
not listed: [6] | [12]
inactive: all other assays above

CC1COC(=O)O1 (stereo not given)
not listed: [6] | [14]
inactive: all other assays above

NCCN1CCNCC1
inactive: all assays above

CCc1cccc2c3c([nH]c12)C(CC)(CC(=O)O)OCC3 (stereo not given)
inactive and 23.7 µM (active): [17]
not listed: [6] | [10] | [11] | [18] | [19] | [20]
inactive: all other assays above
